Test results as given in ChEMBL document CHEMBL1961873, “Compounds: GSK PKIS; Assays: Nanosyn kinase panel” (2012).

What follows are compounds tested against Glycogen synthase kinase-3 alpha (Homo sapiens) (UniProt P49840). Settings: at 1 µM.
Glycogen synthase kinase-3 alpha (Homo sapiens), sequence (P49840 2-483 limits assumed): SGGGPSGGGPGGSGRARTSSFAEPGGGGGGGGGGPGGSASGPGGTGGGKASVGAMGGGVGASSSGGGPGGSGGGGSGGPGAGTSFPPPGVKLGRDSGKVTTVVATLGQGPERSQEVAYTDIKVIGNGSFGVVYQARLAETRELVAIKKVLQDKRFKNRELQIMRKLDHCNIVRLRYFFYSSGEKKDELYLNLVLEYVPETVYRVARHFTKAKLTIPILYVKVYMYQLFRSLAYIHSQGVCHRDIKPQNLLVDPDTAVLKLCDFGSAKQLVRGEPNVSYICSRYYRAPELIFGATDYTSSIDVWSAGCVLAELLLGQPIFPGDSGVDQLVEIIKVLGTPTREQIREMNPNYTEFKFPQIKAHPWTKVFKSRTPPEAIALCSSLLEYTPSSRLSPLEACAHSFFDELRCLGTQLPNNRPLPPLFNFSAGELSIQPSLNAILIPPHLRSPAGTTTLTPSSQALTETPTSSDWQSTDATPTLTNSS

SMILES	inhibition
Cc1ccc(C(=O)NC2CC2)cc1-c1ccc2[nH]ncc2c1	1.83%
OCc1ccc(-c2nc(-c3ccccn3)c(-c3ccc4c(c3)OCO4)[nH]2)cc1	4.5%
CC(C)c1ccc2c(c1)NC(=O)/C2=N/Nc1ccc(S(N)(=O)=O)cc1	16.5%
CN(C)C(=O)O[C@@H]1CN[C@@H](C#Cc2cc3ncnc(Nc4ccc(OCc5cccc(F)c5)c(Cl)c4)c3s2)C1	8.31%
COc1cccc(-n2nc(C)c3c(N/N=C(\C)c4ccncc4)ncnc32)c1	11.6%
COC(=O)c1ccc2c(c1)C(=Cc1cc(Br)c(O)c(Br)c1)C(=O)N2	42.9%
Oc1cccc(-c2nc(-c3ccccc3)[nH]c2-c2ccncc2)c1	14.8%
NS(=O)(=O)c1ccc(N/N=C2\C(=O)Nc3ccc(Cl)cc32)cc1	61.2%
COC(=O)Nc1nc2cc(Oc3ccc(NC(=O)Nc4cccc(Br)c4)cc3)ccc2[nH]1	5.24%
COC(=O)c1cncc(/C=C/c2c(C)cc(O)cc2C)c1	14.3%
COc1cc(/C=N/Nc2ncnc3c2cnn3C(C)C)ccc1O	37.4%
CCS(=O)(=O)c1ccc(OC)c(Nc2nccc(N(C)c3ccc4c(C)n[nH]c4c3)n2)c1	3.41%
[O-][S+]1CCN(Cc2ccc(-c3ccc4ncnc(Nc5ccc(OCc6ccccc6)c(Cl)c5)c4c3)o2)CC1	1.03%
c1ccc(Cc2nc3ccc(Nc4ncnc5ccccc45)cc3[nH]2)cc1	9.56%
CCS(=O)(=O)c1ccc(OC)c(Nc2ncc(-c3cccc(OC)c3)o2)c1	9.4%
CCn1c(-c2nonc2N)nc2ccc(F)cc21	4.96%
CN(C)c1cc2c(Nc3ccc4c(cnn4Cc4ccccc4)c3)ncnc2cn1	5.95%

SMILES	inhibition
COc1cc2ncnc(Nc3ccc4c(cnn4Cc4ccccc4)c3)c2cc1OC	6.57%
O=C1Nc2ccc(-c3cccnc3)cc2C1=Cc1cc(Br)c(O)c(Br)c1	26.1%
COc1cc2ncnc(Nc3ccc(C)c(O)c3)c2cc1OC	8.57%
Cc1ccc2c(-c3ccnc(Nc4ccc5c(c4)OCCO5)n3)c(-c3ccc(C(F)(F)F)cc3)nn2n1	10.5%
Cc1ccc2c(-c3ccnc(Nc4cccc(C(F)(F)F)c4)n3)c(-c3ccccc3)nn2n1	68.5%
C[C@@H](Oc1cc(-n2cnc3ccc(OC[C@@H](O)CO)cc32)sc1C(N)=O)c1ccccc1Cl	3.84%
CN(C)CCCn1c(-c2nonc2N)nc2cnccc21	15.1%
CN(c1ccc(NC(=O)Nc2ccc(OC(F)(F)F)cc2)cc1)c1ccnc(Nc2cccc(S(N)(=O)=O)c2)n1	9.4%
O=C1Nc2ccccc2/C1=C/Nc1ccc2[nH]c(=O)[nH]c2c1	14.4%
Cc1ccc2c(c1)/C(=N/Nc1ccc(S(N)(=O)=O)cc1)C(=O)N2	31.3%
CCCN1CCCC(c2ccc(Nc3nc(Nc4cc(F)ccc4C(N)=O)c4cc[nH]c4n3)c(OC)c2)C1 (stereo not drawn)	2.99%
Nc1nccc(-c2c(-c3ccc(F)cc3)nn3cc(C(F)(F)F)ccc23)n1	-0.65%
NS(=O)(=O)c1ccc(-c2cc3ccncc3cc2OCc2ccccc2)cc1	4.95%
NC(=O)c1sc(-n2cnc3ccccc32)cc1OCc1ccccc1Br	11.9%
O=S(=O)(CCOCc1ccc(-c2ccc3ncnc(Nc4ccc(OCc5cccc(F)c5)c(Cl)c4)c3c2)o1)c1ccccc1	5.63%
Nc1ccc(C#Cc2cncnc2Nc2ccc(OCc3cccc(F)c3)c(Cl)c2)cc1	1.4%
ON=C1CCc2cc(-c3nc(C4CCNCC4)[nH]c3-c3ccncc3)ccc21	5.93%

These compounds were tested against Glycogen synthase kinase-3 beta (Homo sapiens) (UniProt P49841). Settings: at 0.1 µM.
Glycogen synthase kinase-3 beta (Homo sapiens), sequence (P49841 whole entry, looked up): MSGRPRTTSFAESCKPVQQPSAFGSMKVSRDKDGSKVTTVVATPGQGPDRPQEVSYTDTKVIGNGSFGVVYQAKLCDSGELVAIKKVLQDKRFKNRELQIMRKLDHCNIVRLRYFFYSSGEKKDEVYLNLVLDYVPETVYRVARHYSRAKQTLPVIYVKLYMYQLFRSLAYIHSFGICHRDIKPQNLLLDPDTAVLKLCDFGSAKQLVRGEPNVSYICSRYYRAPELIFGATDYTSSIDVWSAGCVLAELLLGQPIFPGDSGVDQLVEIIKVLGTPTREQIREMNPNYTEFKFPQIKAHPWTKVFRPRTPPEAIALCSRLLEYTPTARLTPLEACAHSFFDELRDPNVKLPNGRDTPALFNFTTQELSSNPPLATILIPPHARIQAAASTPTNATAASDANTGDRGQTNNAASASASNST

SMILES	inhibition
Cc1ccc(C(=O)NC2CC2)cc1-c1ccc2[nH]ncc2c1	-0.96%
OCc1ccc(-c2nc(-c3ccccn3)c(-c3ccc4c(c3)OCO4)[nH]2)cc1	2.21%
CC(C)c1ccc2c(c1)NC(=O)/C2=N/Nc1ccc(S(N)(=O)=O)cc1	4.19%
CN(C)C(=O)O[C@@H]1CN[C@@H](C#Cc2cc3ncnc(Nc4ccc(OCc5cccc(F)c5)c(Cl)c4)c3s2)C1	1.37%
COc1cccc(-n2nc(C)c3c(N/N=C(\C)c4ccncc4)ncnc32)c1	3.08%
COC(=O)c1ccc2c(c1)C(=Cc1cc(Br)c(O)c(Br)c1)C(=O)N2	9.77%
Oc1cccc(-c2nc(-c3ccccc3)[nH]c2-c2ccncc2)c1	5.61%
NS(=O)(=O)c1ccc(N/N=C2\C(=O)Nc3ccc(Cl)cc32)cc1	13.5%
COC(=O)Nc1nc2cc(Oc3ccc(NC(=O)Nc4cccc(Br)c4)cc3)ccc2[nH]1	1.01%
COC(=O)c1cncc(/C=C/c2c(C)cc(O)cc2C)c1	6.58%
COc1cc(/C=N/Nc2ncnc3c2cnn3C(C)C)ccc1O	4.9%
CCS(=O)(=O)c1ccc(OC)c(Nc2nccc(N(C)c3ccc4c(C)n[nH]c4c3)n2)c1	1.45%
[O-][S+]1CCN(Cc2ccc(-c3ccc4ncnc(Nc5ccc(OCc6ccccc6)c(Cl)c5)c4c3)o2)CC1	0.33%
c1ccc(Cc2nc3ccc(Nc4ncnc5ccccc45)cc3[nH]2)cc1	5.99%
CCS(=O)(=O)c1ccc(OC)c(Nc2ncc(-c3cccc(OC)c3)o2)c1	2.23%
CCn1c(-c2nonc2N)nc2ccc(F)cc21	3%
CN(C)c1cc2c(Nc3ccc4c(cnn4Cc4ccccc4)c3)ncnc2cn1	1.16%

SMILES	inhibition
COc1cc2ncnc(Nc3ccc4c(cnn4Cc4ccccc4)c3)c2cc1OC	4.13%
O=C1Nc2ccc(-c3cccnc3)cc2C1=Cc1cc(Br)c(O)c(Br)c1	3.87%
COc1cc2ncnc(Nc3ccc(C)c(O)c3)c2cc1OC	4.62%
Cc1ccc2c(-c3ccnc(Nc4ccc5c(c4)OCCO5)n3)c(-c3ccc(C(F)(F)F)cc3)nn2n1	4.65%
Cc1ccc2c(-c3ccnc(Nc4cccc(C(F)(F)F)c4)n3)c(-c3ccccc3)nn2n1	35.7%
C[C@@H](Oc1cc(-n2cnc3ccc(OC[C@@H](O)CO)cc32)sc1C(N)=O)c1ccccc1Cl	0.42%
CN(C)CCCn1c(-c2nonc2N)nc2cnccc21	2.77%
CN(c1ccc(NC(=O)Nc2ccc(OC(F)(F)F)cc2)cc1)c1ccnc(Nc2cccc(S(N)(=O)=O)c2)n1	0.92%
O=C1Nc2ccccc2/C1=C/Nc1ccc2[nH]c(=O)[nH]c2c1	2.99%
Cc1ccc2c(c1)/C(=N/Nc1ccc(S(N)(=O)=O)cc1)C(=O)N2	1.9%
CCCN1CCCC(c2ccc(Nc3nc(Nc4cc(F)ccc4C(N)=O)c4cc[nH]c4n3)c(OC)c2)C1 (stereo not drawn)	0.7%
Nc1nccc(-c2c(-c3ccc(F)cc3)nn3cc(C(F)(F)F)ccc23)n1	-1.01%
NS(=O)(=O)c1ccc(-c2cc3ccncc3cc2OCc2ccccc2)cc1	2.08%
NC(=O)c1sc(-n2cnc3ccccc32)cc1OCc1ccccc1Br	4.55%
O=S(=O)(CCOCc1ccc(-c2ccc3ncnc(Nc4ccc(OCc5cccc(F)c5)c(Cl)c4)c3c2)o1)c1ccccc1	2.14%
Nc1ccc(C#Cc2cncnc2Nc2ccc(OCc3cccc(F)c3)c(Cl)c2)cc1	1.95%
ON=C1CCc2cc(-c3nc(C4CCNCC4)[nH]c3-c3ccncc3)ccc21	0.85%
